The results in this text go back to ChEMBL document CHEMBL1961873, “Compounds: GSK PKIS; Assays: Nanosyn kinase panel” (2012).

The target in assay [1] is Protein kinase C gamma type (Homo sapiens) (UniProt P05129). To be noted: at 1 µM.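 Note: each value is an averaged percent inhibition of the enzyme.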
In assay [2] the target is T1, Protein kinase C iota type (Homo sapiens) (UniProt P41743).
T1 sequence (whole entry): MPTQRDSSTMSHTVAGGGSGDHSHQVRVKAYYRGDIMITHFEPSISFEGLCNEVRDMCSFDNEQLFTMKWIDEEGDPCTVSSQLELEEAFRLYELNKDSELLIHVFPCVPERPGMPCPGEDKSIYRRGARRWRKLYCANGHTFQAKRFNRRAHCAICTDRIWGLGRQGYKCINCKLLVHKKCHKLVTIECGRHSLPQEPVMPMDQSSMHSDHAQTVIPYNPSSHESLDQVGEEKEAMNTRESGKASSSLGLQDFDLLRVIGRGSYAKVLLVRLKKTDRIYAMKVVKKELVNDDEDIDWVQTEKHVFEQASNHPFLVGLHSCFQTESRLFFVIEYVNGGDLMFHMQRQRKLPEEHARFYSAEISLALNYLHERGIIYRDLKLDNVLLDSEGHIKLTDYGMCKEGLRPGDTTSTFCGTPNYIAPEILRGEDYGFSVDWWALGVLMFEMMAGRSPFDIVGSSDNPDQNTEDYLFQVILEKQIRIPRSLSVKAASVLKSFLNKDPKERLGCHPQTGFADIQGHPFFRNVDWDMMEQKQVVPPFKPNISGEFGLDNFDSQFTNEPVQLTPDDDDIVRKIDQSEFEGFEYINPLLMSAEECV
To be noted: at 0.1 µM.

Assay [3] deals with T1, Protein kinase C iota type (Homo sapiens). To be noted: at 1 µM.
In assay [4] the target is Protein kinase C theta type (Homo sapiens) (UniProt Q04759). Particulars: at 0.1 µM.
Chain of Protein kinase C theta type (Homo sapiens) (Q04759 whole entry, looked up): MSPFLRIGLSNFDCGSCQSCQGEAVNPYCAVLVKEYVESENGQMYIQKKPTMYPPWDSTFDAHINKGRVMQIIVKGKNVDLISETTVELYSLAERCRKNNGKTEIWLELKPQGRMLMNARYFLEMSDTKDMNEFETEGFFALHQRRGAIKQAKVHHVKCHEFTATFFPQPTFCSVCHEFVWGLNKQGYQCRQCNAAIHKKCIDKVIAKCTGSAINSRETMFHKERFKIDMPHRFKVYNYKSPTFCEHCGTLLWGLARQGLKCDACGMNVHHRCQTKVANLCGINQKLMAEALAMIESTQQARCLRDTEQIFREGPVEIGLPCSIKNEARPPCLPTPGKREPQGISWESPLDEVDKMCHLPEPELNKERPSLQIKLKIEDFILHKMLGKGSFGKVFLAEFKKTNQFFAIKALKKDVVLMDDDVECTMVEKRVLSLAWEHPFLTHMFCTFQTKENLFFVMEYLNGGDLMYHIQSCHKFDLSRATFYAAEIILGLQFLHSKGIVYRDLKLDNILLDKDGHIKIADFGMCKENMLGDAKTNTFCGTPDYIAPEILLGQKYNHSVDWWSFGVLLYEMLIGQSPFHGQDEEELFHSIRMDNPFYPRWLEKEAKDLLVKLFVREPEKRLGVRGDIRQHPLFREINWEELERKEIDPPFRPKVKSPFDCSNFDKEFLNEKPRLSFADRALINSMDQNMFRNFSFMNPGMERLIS
Assay [5] has the same target. Particulars: at 1 µM.
In assay [6] the target is Protein kinase C beta type (Homo sapiens) (UniProt P05771). Particulars: at 0.1 µM.
Chain of Protein kinase C beta type (Homo sapiens) (P05771 2-671 limits assumed): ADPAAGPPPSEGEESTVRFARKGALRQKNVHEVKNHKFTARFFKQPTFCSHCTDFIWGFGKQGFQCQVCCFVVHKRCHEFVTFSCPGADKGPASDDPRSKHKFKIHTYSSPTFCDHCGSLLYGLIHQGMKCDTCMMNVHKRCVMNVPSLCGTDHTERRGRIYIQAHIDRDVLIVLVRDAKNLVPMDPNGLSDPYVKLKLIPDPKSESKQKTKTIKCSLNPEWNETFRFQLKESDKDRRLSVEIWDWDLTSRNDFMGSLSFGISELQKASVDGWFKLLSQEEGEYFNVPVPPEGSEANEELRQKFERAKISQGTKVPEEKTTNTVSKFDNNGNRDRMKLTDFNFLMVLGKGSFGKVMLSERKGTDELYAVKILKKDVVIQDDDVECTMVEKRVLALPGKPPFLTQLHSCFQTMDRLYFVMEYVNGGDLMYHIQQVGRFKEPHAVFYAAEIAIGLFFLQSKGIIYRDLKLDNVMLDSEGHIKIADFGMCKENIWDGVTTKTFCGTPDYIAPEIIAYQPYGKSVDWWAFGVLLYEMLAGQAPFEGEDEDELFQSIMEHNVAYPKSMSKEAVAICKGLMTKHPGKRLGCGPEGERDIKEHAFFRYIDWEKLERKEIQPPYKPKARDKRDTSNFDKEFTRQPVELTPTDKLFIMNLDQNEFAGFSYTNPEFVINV
Assay [7] has the same target. Particulars: at 1 µM.
Assay [8] deals with T2, Serine/threonine-protein kinase D1 (Homo sapiens) (UniProt Q15139).
T2 sequence (whole entry): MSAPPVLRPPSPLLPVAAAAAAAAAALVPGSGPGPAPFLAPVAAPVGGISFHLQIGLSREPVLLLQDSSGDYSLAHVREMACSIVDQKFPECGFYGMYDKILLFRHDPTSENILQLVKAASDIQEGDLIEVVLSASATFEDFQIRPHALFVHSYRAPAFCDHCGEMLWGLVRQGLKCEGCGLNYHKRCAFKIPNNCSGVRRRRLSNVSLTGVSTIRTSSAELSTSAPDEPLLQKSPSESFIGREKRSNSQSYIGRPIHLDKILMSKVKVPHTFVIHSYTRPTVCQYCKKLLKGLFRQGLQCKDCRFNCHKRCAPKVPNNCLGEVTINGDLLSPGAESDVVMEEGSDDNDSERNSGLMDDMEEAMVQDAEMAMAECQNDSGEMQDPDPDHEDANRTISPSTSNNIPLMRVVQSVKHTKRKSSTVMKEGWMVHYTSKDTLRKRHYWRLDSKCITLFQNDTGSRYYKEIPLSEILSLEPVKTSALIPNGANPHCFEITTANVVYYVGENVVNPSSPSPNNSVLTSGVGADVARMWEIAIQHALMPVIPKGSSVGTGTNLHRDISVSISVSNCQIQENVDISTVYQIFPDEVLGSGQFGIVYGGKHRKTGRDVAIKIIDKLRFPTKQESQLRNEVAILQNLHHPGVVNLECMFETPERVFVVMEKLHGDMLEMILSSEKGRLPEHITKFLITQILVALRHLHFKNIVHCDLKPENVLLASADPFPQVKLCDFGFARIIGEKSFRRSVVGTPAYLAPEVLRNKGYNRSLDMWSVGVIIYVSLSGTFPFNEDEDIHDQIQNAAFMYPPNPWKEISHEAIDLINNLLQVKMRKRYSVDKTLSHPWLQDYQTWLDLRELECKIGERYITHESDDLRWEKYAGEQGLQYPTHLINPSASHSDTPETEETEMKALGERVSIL
Particulars: at 0.1 µM.

Assay [9] addresses T2, Serine/threonine-protein kinase D1 (Homo sapiens). Particulars: at 1 µM.
For assay [10], the target named is T3, Serine/threonine-protein kinase D2 (Homo sapiens) (UniProt Q9BZL6).
T3 sequence (whole entry): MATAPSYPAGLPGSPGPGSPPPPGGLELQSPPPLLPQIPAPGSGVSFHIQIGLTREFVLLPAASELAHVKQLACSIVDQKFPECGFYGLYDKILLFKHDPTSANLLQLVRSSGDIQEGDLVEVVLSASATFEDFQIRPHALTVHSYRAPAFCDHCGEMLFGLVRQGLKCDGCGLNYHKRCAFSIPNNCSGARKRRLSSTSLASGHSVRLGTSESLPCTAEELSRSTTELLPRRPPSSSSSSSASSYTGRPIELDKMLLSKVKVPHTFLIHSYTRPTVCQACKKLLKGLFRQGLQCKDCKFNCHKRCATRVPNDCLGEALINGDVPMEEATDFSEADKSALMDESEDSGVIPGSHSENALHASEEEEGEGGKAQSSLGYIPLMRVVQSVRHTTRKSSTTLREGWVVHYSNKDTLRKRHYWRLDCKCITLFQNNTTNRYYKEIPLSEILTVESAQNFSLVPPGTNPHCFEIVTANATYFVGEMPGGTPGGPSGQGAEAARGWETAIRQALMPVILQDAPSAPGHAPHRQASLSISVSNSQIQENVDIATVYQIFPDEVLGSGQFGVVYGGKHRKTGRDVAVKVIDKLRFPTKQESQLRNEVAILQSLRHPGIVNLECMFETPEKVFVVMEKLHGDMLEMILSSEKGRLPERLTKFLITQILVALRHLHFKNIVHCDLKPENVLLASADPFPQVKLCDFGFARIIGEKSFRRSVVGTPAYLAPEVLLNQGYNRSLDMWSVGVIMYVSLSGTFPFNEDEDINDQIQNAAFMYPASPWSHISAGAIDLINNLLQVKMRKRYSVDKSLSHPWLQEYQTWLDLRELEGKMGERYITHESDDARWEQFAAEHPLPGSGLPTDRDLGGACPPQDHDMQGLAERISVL
Particulars: at 0.1 µM.

In assay [11] the target is T3, Serine/threonine-protein kinase D2 (Homo sapiens). To be noted: at 1 µM.
Assay [12] concerns the target T4, Serine/threonine-protein kinase D3 (Homo sapiens) (UniProt O94806).
T4 sequence (whole entry): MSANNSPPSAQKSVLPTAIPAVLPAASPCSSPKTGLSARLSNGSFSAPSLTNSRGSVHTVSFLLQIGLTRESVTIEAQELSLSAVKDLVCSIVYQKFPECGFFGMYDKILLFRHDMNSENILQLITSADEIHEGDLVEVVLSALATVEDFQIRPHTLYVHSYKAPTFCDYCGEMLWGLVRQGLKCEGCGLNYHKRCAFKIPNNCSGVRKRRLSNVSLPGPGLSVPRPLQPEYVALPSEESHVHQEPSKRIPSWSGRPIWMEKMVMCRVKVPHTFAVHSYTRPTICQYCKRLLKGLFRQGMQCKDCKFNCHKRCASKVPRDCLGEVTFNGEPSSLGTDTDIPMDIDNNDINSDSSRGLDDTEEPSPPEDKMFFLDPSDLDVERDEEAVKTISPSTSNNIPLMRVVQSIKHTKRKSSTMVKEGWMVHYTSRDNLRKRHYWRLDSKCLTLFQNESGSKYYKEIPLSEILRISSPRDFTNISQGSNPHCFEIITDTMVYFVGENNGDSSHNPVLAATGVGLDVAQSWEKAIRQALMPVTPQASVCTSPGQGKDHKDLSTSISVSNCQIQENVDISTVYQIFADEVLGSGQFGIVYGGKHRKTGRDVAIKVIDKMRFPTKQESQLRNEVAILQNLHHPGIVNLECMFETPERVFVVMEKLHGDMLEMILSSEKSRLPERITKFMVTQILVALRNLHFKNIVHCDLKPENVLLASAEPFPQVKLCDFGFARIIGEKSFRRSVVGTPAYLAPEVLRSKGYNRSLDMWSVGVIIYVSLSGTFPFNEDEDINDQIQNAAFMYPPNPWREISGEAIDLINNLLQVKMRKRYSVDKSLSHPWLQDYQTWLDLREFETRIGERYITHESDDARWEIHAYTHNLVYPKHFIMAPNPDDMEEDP
Particulars: at 0.1 µM.

For assay [13], the target named is T4, Serine/threonine-protein kinase D3 (Homo sapiens). Particulars: at 1 µM.
Assay [14] addresses T5, cGMP-dependent protein kinase 1 (Homo sapiens) (UniProt Q13976).
T5 sequence (whole entry): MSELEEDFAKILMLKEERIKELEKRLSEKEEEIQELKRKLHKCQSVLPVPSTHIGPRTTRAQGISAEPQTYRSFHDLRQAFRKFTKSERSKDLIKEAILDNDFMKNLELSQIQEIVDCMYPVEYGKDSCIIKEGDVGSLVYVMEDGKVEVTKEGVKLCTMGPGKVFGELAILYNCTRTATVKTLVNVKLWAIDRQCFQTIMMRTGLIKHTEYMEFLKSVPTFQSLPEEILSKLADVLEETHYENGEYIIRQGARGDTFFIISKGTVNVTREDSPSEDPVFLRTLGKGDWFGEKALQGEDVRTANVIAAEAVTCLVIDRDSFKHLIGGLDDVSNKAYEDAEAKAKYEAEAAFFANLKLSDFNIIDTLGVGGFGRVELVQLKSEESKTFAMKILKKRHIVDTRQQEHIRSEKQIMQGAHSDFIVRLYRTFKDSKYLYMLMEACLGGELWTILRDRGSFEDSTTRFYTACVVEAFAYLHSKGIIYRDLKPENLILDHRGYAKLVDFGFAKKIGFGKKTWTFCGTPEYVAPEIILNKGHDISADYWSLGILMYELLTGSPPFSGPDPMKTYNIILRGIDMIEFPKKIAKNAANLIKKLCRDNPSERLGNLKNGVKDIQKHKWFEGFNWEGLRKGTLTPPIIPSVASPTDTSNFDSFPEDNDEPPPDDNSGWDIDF
Particulars: at 0.1 µM.

The target in assay [15] is T5, cGMP-dependent protein kinase 1 (Homo sapiens). To be noted: at 1 µM.
Assay [16] has as its target T6, cGMP-dependent protein kinase 2 (Homo sapiens) (UniProt Q13237).
T6 sequence (whole entry): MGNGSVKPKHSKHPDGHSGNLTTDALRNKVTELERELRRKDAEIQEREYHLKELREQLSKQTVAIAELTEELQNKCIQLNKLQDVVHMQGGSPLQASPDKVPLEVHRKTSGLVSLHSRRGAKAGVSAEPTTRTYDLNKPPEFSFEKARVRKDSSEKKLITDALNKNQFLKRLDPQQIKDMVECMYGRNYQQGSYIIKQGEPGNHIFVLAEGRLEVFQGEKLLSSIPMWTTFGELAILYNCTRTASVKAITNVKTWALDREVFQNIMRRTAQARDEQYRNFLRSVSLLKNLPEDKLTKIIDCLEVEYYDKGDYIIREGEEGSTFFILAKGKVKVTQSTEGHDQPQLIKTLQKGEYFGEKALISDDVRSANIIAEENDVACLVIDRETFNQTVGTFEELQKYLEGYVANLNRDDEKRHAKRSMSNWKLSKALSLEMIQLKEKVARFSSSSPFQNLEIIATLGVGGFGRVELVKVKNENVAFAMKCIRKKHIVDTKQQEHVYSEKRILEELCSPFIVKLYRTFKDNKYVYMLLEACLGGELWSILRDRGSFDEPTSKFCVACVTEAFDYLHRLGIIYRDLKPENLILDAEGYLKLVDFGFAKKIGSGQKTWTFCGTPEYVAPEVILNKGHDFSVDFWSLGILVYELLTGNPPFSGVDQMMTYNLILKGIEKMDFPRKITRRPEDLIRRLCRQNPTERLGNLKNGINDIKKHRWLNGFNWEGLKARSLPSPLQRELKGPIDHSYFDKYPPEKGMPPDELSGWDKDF
To be noted: at 0.1 µM.

Assay [17] addresses T6, cGMP-dependent protein kinase 2 (Homo sapiens). Particulars: at 1 µM.
Assay [18] addresses T7, cAMP-dependent protein kinase catalytic subunit PRKX (Homo sapiens) (UniProt P51817).
T7 sequence (whole entry): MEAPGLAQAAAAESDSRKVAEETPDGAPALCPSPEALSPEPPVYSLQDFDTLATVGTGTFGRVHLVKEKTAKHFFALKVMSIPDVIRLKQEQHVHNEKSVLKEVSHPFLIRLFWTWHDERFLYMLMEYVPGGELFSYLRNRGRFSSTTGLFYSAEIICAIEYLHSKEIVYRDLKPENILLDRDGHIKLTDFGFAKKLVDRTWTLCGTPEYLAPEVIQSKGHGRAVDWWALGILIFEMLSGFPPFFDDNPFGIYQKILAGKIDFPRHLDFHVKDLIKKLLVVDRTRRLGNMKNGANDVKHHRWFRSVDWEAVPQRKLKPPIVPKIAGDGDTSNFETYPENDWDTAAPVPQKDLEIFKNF
Particulars: at 0.1 µM.

Assay [19] has as its target T7, cAMP-dependent protein kinase catalytic subunit PRKX (Homo sapiens). To be noted: at 1 µM.
Assay [20] addresses Rho-associated protein kinase 1 (Homo sapiens) (UniProt Q13464). Particulars: at 0.1 µM.

Chain of Rho-associated protein kinase 1 (Homo sapiens) (Q13464 2-1354 limits assumed): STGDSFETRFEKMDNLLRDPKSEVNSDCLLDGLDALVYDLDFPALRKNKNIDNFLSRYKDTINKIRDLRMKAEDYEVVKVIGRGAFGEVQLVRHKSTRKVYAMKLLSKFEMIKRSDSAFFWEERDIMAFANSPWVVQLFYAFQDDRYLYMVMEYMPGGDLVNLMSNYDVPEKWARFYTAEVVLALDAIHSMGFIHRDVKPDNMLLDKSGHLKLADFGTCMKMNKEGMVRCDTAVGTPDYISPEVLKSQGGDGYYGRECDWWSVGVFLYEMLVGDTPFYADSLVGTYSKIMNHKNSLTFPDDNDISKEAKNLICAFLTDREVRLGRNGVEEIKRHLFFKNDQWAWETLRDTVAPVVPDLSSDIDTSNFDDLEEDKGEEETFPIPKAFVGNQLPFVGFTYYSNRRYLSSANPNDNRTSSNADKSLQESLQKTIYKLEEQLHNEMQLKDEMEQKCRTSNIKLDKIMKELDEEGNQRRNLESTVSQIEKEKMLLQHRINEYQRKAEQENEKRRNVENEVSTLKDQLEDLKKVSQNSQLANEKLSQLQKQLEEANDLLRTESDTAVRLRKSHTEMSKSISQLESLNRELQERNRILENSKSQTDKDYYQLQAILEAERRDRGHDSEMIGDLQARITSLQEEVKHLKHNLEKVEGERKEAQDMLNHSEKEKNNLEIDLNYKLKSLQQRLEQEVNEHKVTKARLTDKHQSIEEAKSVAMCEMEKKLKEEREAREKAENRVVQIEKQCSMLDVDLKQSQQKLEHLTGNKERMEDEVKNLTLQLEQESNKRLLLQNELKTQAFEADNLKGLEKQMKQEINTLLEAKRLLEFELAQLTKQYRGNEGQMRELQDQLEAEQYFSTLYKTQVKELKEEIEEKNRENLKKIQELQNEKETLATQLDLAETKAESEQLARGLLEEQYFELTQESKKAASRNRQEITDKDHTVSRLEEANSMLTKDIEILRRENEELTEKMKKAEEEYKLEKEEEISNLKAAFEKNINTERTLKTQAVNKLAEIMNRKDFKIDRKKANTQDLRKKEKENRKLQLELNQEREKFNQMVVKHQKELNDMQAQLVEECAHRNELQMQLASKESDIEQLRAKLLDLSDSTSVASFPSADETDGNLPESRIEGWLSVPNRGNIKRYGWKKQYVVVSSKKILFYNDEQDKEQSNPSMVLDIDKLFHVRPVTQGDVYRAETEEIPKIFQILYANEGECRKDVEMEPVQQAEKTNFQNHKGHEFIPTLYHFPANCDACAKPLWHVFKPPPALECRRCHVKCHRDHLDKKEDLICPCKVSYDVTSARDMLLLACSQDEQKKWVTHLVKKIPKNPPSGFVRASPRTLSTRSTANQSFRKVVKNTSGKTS

In the case of `c1cc(-c2cnn3nc(N4CCOCC4)ccc23)nc(NC2CC2)n1`, the inhibition (usually the relative decrease from the control value, in per cent) in [1] was 1.85%; in assay [2], 1.79%; in assay [3] it was 3.89%; in assay [4], 1.39%; in assay [5], 1.61%; in assay [6], 0.87%. The inhibition in assay [7] amounted to 1.89%; in [8] it was 3.97%; in assay [9] it was 39.6%; in assay [10], 6.38%; in assay [11] it was 52.4%; in assay [12] it was 5.91%. In addition, the inhibition in assay [13] was 49.9%; in [14], 2.98%; in assay [15] it was 6.68%; in assay [16], 2.25%; in assay [17], 11.9%; in assay [18], 1.09%. The inhibition was -0.73% in [19] and 1.67% in [20].
